Laboratory results taken from PubChem BioAssay (EPA / NIEHS).
Records with an inconclusive call do not appear. The source made the active and inactive calls. The calls were made as follows, unless noted: active = hit-call score of the fitted dose curve at least 0.9, where 1 is the maximum; inactive = score below 0.9.

What was measured:
[1] = biological target: human RAR-related Orphan Receptor gamma (RORg), RORC (gene 6097) (UniProt P51449); assay: ATG_RORg_TRANS: Attagene TRANS-FACTORIAL HepG2 Assay for human RAR-related Orphan Receptor gamma (RORg) (AID 2283011; active = hit-call score of the fitted dose curve at least 0.9, where 1 is the maximum)
Sequence of human RAR-related Orphan Receptor gamma (RORg), RORC (gene 6097) (P51449 whole entry, looked up, the tested form may be a part): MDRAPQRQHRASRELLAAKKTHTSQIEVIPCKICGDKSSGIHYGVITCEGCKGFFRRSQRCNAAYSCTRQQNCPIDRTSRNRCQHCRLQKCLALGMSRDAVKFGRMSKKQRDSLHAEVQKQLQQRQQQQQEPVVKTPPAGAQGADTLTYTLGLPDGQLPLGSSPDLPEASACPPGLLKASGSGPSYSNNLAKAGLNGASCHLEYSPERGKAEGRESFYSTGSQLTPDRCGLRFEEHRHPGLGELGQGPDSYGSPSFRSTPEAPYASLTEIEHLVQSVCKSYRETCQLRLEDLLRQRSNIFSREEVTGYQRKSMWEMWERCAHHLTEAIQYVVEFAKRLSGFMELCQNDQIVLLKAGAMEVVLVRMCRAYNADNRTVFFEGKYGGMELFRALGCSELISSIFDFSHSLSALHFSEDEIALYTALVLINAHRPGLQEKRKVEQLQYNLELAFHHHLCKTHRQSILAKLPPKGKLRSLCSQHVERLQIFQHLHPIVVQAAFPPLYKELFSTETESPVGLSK
In short: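 Reporter transcripts from a transfected RORg-GAL4 chimera in HepG2 cells were quantified 24 h after dosing by RT-PCR, 6-FAM labelling, HpaI digestion and capillary electrophoresis; increases over DMSO baseline were fitted.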

[2] = biological target: Retinoic acid receptor RXR-alpha (Homo sapiens) (UniProt P19793); assay: ATG_RXRa_TRANS: Attagene TRANS-FACTORIAL HepG2 Assay for human Retinoid X Receptor alpha (RXRa) (AID 2283012; active = hit-call score of the fitted dose curve at least 0.9, where 1 is the maximum)
Sequence of Retinoic acid receptor RXR-alpha (Homo sapiens) (P19793 whole entry, looked up, the tested form may be a part): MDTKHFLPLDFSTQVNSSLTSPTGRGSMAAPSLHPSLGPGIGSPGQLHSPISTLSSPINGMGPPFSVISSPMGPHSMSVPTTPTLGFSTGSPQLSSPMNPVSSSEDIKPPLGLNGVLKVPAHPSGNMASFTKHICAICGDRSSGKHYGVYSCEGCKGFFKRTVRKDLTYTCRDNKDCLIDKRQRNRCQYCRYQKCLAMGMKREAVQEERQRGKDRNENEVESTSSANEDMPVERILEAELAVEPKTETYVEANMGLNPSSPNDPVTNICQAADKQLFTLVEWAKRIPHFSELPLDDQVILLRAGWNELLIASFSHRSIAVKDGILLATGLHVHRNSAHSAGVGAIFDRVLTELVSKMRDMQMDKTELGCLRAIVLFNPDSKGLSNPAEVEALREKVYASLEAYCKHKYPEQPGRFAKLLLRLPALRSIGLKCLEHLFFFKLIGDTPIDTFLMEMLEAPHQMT
In short: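 Cells (HepG2) carried transiently transfected GAL4-responsive reporter units. Following a 24 h chemical incubation, reporter mRNA induction was read via RT-PCR fragment analysis; DMSO served as negative control and baseline.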

[3] = biological target: human Thyroid Receptor alpha (THRa1), THRA (gene 7067) (UniProt P10827); assay: ATG_THRa1_TRANS: Attagene TRANS-FACTORIAL HepG2 Assay for human Thyroid Receptor alpha (THRa1) (AID 2283014; active = hit-call score of the fitted dose curve at least 0.9, where 1 is the maximum)
Sequence of human Thyroid Receptor alpha (THRa1), THRA (gene 7067) (P10827 whole entry, looked up, the tested form may be a part): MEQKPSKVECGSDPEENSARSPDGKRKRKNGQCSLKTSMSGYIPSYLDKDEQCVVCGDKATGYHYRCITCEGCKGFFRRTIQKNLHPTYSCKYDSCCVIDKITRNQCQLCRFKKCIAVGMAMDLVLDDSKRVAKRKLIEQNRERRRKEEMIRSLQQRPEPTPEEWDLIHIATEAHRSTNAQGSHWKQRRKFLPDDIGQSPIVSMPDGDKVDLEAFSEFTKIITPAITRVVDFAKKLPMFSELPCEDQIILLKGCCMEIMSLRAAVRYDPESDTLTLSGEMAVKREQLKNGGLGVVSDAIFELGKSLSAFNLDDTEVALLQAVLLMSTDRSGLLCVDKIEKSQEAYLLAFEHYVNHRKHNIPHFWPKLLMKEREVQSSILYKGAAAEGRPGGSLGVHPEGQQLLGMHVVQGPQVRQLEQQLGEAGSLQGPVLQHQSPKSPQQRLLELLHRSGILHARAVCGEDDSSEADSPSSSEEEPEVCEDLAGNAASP
In short: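 Transcripts from GAL4-UAS-driven reporters, measured after 24 h compound exposure by RT-PCR plus capillary electrophoresis of 6-FAM-labeled fragments, were fitted for gain of signal relative to DMSO. Cells: transiently transfected HepG2 expressing NR-Gal4 chimeras.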

[4] = read-out: E-selectin (Homo sapiens) (UniProt P16581); assay: BSK_3C_Eselectin: BioMAP Diversity Plus: 3C Assay for Eselectin Biomarker Activity (AID 2283015); details: primary human endothelial cells (HUVEC); actives raise or lower the signal
In short: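 E-selectin ELISA readout, fitted bidirectionally relative to DMSO, taken 24 h post-dosing in HUVEC cultures of the 3C system. Overt cytotoxicity tracked with sulforhodamine B staining of parallel wells.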

[5] = read-out: Interleukin-1 alpha (IL1a), IL1A (gene 3552); assay: BSK_BE3C_IL1a: BioMAP Diversity Plus: BE3C Assay for Interleukin-1 alpha (IL1a) Biomarker Activity (AID 2283016); details: primary human bronchial epithelial cells; actives raise or lower the signal
In short: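 Cultures of primary human bronchial epithelial cells receive test chemical. After 24 h, IL-1a is quantified by ELISA, while parallel wells are fixed in TCA and SRB-stained for total protein. Changes in either direction are fitted relative to DMSO.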

[6] = read-out: Monocyte Chemoattractant Protein-1 (MCP1), CCL2 (gene 6347); assay: BSK_3C_MCP1: BioMAP Diversity Plus: 3C Assay for Monocyte Chemoattractant Protein-1 (MCP1) Biomarker Activity (AID 2283017); details: primary human endothelial cells (HUVEC); actives raise or lower the signal
In short: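 MCP-1 was measured by ELISA 24 h after dosing in primary HUVEC 3C cultures and fitted in both directions relative to DMSO; cytotoxicity was checked by SRB total-protein staining in parallel wells.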

[7] = read-out: Human Leukocyte Antigen - DR isotype (HLADR), HLA-DRA (gene 3122); assay: BSK_3C_HLADR: BioMAP Diversity Plus: 3C Assay for Human Leukocyte Antigen - DR isotype (HLADR) Biomarker Activity (AID 2283019); details: primary human endothelial cells (HUVEC); actives raise or lower the signal
In short: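 Bidirectional fitting against DMSO was applied to the HLA-DR ELISA signal from human umbilical vein endothelial cells, 24 h post-dose. Cytotoxicity came from parallel SRB total-protein staining; 3C proliferation was counted by SRB at 48 h.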

[8] = read-out: Interleukin-8 (IL8), CXCL8 (gene 3576); assay: BSK_3C_IL8: BioMAP Diversity Plus: 3C Assay for Interleukin-8 (IL8) Biomarker Activity (AID 2283020); details: primary human endothelial cells (HUVEC); actives raise or lower the signal
In short: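 Human vascular endothelial cells (umbilical vein) in the 3C system; IL-8 level detected by ELISA at 24 h post-dose, with DMSO as baseline.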

[9] = read-out: Monokine induced gamma interferon (MIG), CXCL9 (gene 4283); assay: BSK_3C_MIG: BioMAP Diversity Plus: 3C Assay for Monokine induced gamma interferon (MIG) Biomarker Activity (AID 2283021); details: primary human endothelial cells (HUVEC); actives raise or lower the signal;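 as to AC50: MIG protein level measured by immunoassay in the treated endothelial cultures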
In short: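 After 24 h of treatment, human umbilical vein endothelial cultures (3C system) had their MIG biomarker level determined by ELISA, with DMSO serving as negative control.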

[10] = biological target: human Vitamin D Receptor (VDR), VDR (gene 7421) (UniProt P11473); assay: ATG_VDR_TRANS: Attagene TRANS-FACTORIAL HepG2 Assay for human Vitamin D Receptor (VDR) (AID 2283022; active = hit-call score of the fitted dose curve at least 0.9, where 1 is the maximum)
Sequence of human Vitamin D Receptor (VDR), VDR (gene 7421) (P11473 whole entry, looked up, the tested form may be a part): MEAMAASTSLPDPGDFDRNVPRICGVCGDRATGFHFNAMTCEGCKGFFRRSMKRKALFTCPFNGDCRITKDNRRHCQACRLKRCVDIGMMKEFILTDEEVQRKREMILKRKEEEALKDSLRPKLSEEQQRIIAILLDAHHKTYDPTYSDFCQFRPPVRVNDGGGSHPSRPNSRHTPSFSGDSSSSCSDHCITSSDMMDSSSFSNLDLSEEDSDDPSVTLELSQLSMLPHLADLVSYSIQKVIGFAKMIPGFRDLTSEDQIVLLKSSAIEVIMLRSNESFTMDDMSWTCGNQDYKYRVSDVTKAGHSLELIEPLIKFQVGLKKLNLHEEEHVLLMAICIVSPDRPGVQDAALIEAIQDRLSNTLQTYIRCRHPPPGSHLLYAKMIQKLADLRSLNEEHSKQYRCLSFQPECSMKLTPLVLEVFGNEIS
In short: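 Transactivation by an exogenous VDR-Gal4 chimera in transiently transfected HepG2 cells was measured as reporter transcript level 24 hours after chemical treatment. RT-PCR products were analysed by capillary electrophoresis and fitted in the positive direction relative to DMSO.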

[11] = BSK_3C_SRB: Viability Assessment in the BioMAP Diversity Plus: 3C Assay (AID 2283023); details: primary human endothelial cells (HUVEC);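 also: fitted both ways against DMSO so a hit may be signal rise or drop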
In short: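 Cytotoxicity readout in parallel HUVEC 3C cultures: after 24 h compound exposure, cells fixed with 10% TCA, stained with 0.1% SRB and read at 560 nm. Gain or loss relative to DMSO fitted.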

[12] = read-out: Matrix Metallopeptidase 1 (MMP1), MMP1 (gene 4312); assay: BSK_BE3C_MMP1: BioMAP Diversity Plus: BE3C Assay for Matrix Metallopeptidase 1 (MMP1) Biomarker Activity (AID 2283024); details: primary human bronchial epithelial cells; actives raise or lower the signal
In short: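 Dose cells, wait 24 h, run MMP1 ELISA; cells are human bronchial epithelial primaries. Both increases and decreases relative to DMSO counted.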

[13] = BSK_3C_Vis: BioMAP Diversity Plus: 3C Assay for Morphology Visualization (AID 2283025); details: primary human endothelial cells (HUVEC);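 also: fitted both ways so gain or loss versus DMSO counts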;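 as to AC50: light microscopy image of cell morphology used as background control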
In short: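 Endothelial cells from human umbilical vein were treated with test chemicals for 24 h and inspected by light microscopy for changes in cell conformation.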

[14] = read-out: Pselectin, SELP (gene 6403); assay: BSK_4H_Pselectin: BioMAP Diversity Plus: 4H Assay for Pselectin Biomarker Activity (AID 2283026); details: primary human endothelial cells (HUVEC); actives raise or lower the signal
In short: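 Human vascular endothelium from umbilical vein; P-selectin measured by ELISA at 24 h post-dose, with cytotoxicity checked by sulforhodamine B total-protein staining in parallel cultures (0.1% SRB after 10% TCA fixation, read at 560 nm).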

[15] = BSK_4H_SRB: Viability Assessment in the BioMAP Diversity Plus: 4H Assay (AID 2283027); details: primary human endothelial cells (HUVEC);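 also: cells exposed to compound for 24 h before staining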;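 as to AC50: curves fitted both ways versus DMSO so AC50 may be loss or gain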
In short: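 Human umbilical vein endothelial cells were dosed with chemical and, after 24 h, fixed with 10% TCA, stained with 0.1% sulforhodamine B, and read at 560 nm to give total protein as a cytotoxicity measure. Bidirectional fitting relative to DMSO control.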

[16] = BSK_BE3C_SRB: Viability Assessment in the BioMAP Diversity Plus: BE3C Assay (AID 2283028); details: primary human bronchial epithelial cells;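 as to AC50: fitted both ways so AC50 may mark signal gain or loss versus DMSO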
In short: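 Cytotoxicity read-out: SRB (0.1%) staining of TCA-fixed (10%) human lung bronchial epithelial cells, absorbance 560 nm, 24 h post-dosing. Curves fitted both directions relative to DMSO.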

[17] = read-out: Thrombomodulin, THBD (gene 7056); assay: BSK_3C_Thrombomodulin: BioMAP Diversity Plus: 3C Assay for Thrombomodulin Biomarker Activity (AID 2283029); details: primary human endothelial cells (HUVEC); actives raise or lower the signal
In short: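 Thrombomodulin ELISA, human primary HUVEC, 24 h post-dose; data fitted in both directions relative to DMSO.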

[18] = read-out: Urokinase-type plasminogen activator receptor (uPAR), PLAUR (gene 5329); assay: BSK_4H_uPAR: BioMAP Diversity Plus: 4H Assay for Urokinase-type plasminogen activator receptor (uPAR) Biomarker Activity (AID 2283030); details: primary human endothelial cells (HUVEC); actives raise or lower the signal
In short: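 uPAR level read by ELISA on HUVEC cultures (BioMAP 4H) 24 h post-dosing, analyzed for gain or loss relative to DMSO. Parallel SRB staining assessed overt cytotoxicity.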

[19] = biological target: human Retinoid X Receptor beta (RXRb), RXRB (gene 6257) (UniProt P28702); assay: ATG_RXRb_TRANS: Attagene TRANS-FACTORIAL HepG2 Assay for human Retinoid X Receptor beta (RXRb) (AID 2283013; active = hit-call score of the fitted dose curve at least 0.9, where 1 is the maximum)
Sequence of human Retinoid X Receptor beta (RXRb), RXRB (gene 6257) (P28702 whole entry, looked up): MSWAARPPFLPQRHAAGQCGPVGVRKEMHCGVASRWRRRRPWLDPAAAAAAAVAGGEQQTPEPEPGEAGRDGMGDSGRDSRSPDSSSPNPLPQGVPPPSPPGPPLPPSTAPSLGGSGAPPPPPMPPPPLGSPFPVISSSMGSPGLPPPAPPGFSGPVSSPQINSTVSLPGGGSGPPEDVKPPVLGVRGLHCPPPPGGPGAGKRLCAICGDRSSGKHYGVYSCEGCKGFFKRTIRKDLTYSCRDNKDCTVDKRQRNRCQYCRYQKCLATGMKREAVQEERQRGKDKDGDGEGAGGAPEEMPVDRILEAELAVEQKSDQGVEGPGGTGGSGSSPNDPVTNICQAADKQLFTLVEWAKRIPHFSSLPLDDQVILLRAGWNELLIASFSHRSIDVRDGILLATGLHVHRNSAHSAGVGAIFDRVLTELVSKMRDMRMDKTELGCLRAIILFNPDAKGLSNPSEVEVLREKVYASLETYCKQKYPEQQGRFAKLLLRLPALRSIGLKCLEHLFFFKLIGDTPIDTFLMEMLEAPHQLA
In short: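 Multiplexed TRANS reporter assay in HepG2; 24 h dosing; reporter mRNA by RT-PCR/CE fluorescence; gain-of-signal relative to DMSO.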

[20] = read-out: Monocyte Chemoattractant Protein-1 (MCP1), CCL2 (gene 6347); assay: BSK_4H_MCP1: BioMAP Diversity Plus: 4H Assay for Monocyte Chemoattractant Protein-1 (MCP1) Biomarker Activity (AID 2283018); details: primary human endothelial cells (HUVEC); actives raise or lower the signal
In short: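 Readout: MCP-1 ELISA on compound-treated HUVEC, sampled 24 h post-dosing. Baseline and negative control DMSO; bidirectional fit. Overt toxicity checked alongside by sulforhodamine B protein staining at time of biomarker measurement.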

Measured: AC50

Sequence of E-selectin (Homo sapiens) (P16581 whole entry, looked up): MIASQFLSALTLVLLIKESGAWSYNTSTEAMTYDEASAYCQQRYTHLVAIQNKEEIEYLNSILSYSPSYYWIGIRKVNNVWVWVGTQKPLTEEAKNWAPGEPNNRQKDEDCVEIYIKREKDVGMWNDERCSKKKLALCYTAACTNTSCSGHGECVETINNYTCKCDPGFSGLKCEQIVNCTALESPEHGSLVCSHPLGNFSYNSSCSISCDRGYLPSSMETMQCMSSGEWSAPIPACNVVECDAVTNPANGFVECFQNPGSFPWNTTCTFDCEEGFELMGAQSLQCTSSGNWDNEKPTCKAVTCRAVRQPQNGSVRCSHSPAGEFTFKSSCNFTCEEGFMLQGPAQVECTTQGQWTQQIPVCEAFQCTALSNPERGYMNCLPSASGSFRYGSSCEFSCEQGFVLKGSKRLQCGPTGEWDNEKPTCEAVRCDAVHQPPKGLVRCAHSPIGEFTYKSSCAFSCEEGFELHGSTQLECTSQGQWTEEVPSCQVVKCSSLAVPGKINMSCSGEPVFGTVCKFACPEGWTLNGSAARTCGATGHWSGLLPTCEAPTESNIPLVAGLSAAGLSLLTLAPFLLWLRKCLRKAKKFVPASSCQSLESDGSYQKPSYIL

CO[C@H]1/C=C/O[C@@]2(C)Oc3c(C)c(O)c4c(O)c(c(/C=N/N5CCN(C)CC5)c(O)c4c3C2=O)NC(=O)/C(C)=C\C=C\[C@H](C)[C@H](O)[C@@H](C)[C@@H](O)[C@@H](C)[C@H](OC(C)=O)[C@@H]1C
not listed: [19] | [20]
inactive: all other assays above

Cc1ccc(C(C)C)cc1
not listed: [2] | [6] | [8]
inactive: all other assays above

O=c1[nH]sc2ccccc12
active: [4] 13.5 µM | [5] 27.7 µM | [6] 11.7 µM | [20] 11.6 µM | [7] 5.39 µM | [9] 28.9 µM | [11] 13.8 µM | [12] 26 µM | [13] 5.31 µM | [14] 5.54 µM | [15] 20 µM | [16] 37.1 µM | [17] 5.42 µM | [18] 20 µM
inactive: [1] | [19] | [3] | [10]
